TR SRC2 fluor cs: Texas Red fluorescence interference in TRb-SRC2 counter-screen | TRb/SRC2 Texas Red total fluorescence interference | Potency, µM (top dose mostly 106 µM), inactives show at the top dose fluorescence change, negative = quenching | 280,000 compounds, 0.29% hits; active = well fitted curve in either direction with a large enough effect; inconclusive = small, poorly fitted or top-dose-only effect
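Human TRb ligand-binding domain at 0.6 uM with 20 nM Texas Red SRC2 peptide in Tris buffer containing 1 uM T3 and 5% DMSO, incubated with compound 5 h at ambient temperature. Total fluorescence (555/632 nm) calculated as parallel + 2 × perpendicular.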
Tau fluor counter: counter-screen for tau fibril formation inhibitors; tau K18 P301L Alexa594 fluorescence, heparin fibrillization; Potency, µM (titrated, usually from 57.7 µM), for inactives: top-dose activity change, negative = decrease; 280,000 compounds, 0.93% hits; note: nearly all actives have a fitted effect of over 55% in size
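Human tau K18 P301L (15 uM unlabeled, 0.24 uM Alexa 594-labeled) in 100 mM sodium acetate pH 7 with 20 uM heparin, 6 hr at 37 C. ThT 30 uM added, 1 hr ambient; Alexa 594 FP and total fluorescence read at 555/632 nm.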
TRb-SRC2 inh: TRbeta-SRC2 interaction inhibition | Potency, µM (top dose mostly 106 µM), inactives show at the highest dose activity change, negative = inhibition, usual class: inhibitors | 280,000 compounds, 0.065% hits | TRbeta-SRC2 peptide binding, fluorescence polarization; receptor liganded with 1 µM T3 | P10828 | AID 1469;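 note: plate controls were bound peptide for no effect and peptide without receptor for full effect; nearly all actives have a fitted effect of over 50% in size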
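Human TRb ligand-binding domain (0.6 uM) is mixed with 20 nM Texas Red SRC2 peptide and 1 uM T3; after compound addition and 5 hr at ambient temperature, polarization is measured and normalized to unbound and bound controls.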
Tau ThT inhib: tau fibrillization inhibition (ThT binding). AID 1460. recombinant tau K18 P301L (four-repeat tau fragment), heparin-induced fibrillization, ThT fluorescence. Potency, µM (titrated, usually from 57.4 µM), inactives show at the top dose activity, negative = inhibition, hits mostly inhibitors. 270,000 compounds, 2.1% hits. P10636; note: nearly all actives have a fitted effect of over 55% in size
Target sequence (P10636 561-689 P618L limits assumed): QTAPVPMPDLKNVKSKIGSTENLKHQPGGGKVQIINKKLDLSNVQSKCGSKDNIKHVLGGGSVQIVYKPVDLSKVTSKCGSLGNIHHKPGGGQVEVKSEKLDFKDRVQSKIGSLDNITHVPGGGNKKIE
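K18 P301L tau (15 uM + 0.24 uM Alexa 594-tagged), heparin 20 uM, NaOAc pH 7, 6 h 37 C; ThT 30 uM, 1 h RT, ex 450/em 510 nm.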
RGS12 GoLoco inh: inhibitors of human Gai1-RGS12 GoLoco interaction (red fluorophore). AID 880. Potency, µM (doses to about 61.6 µM), without a hit: top-dose activity, negative = inhibition, hits mostly inhibitors. Gai1:RGS12 GoLoco peptide FP, rhodamine, 10 min. P63096. 230,000 compounds, 0.44% hits; active = well fitted inhibition curve with a large enough effect, not every such curve was filed as active; inactive = no such curve, though single readings can be large or run the other way; note: nearly all actives have a fitted effect of over 30% in size
Target sequence (P63096 whole entry, looked up): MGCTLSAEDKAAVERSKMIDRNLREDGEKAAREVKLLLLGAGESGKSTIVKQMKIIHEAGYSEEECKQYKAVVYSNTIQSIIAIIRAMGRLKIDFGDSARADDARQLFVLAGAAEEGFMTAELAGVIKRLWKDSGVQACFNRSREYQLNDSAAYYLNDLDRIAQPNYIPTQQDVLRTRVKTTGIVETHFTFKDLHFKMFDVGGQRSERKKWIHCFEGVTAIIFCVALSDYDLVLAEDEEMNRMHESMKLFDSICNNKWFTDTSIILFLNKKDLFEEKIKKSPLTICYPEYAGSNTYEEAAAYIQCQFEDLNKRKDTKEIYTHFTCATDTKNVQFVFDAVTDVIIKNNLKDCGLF
Tau FP inhib: inhibitors of human tau fibril formation; AID 1468; K18 P301L tau heparin fibrillization, Alexa594 FP, 6 h; P10636; Potency, µM (highest dose often 57.7 µM), for the others: at the highest dose activity, negative = inhibition, most hits filed as inhibitors; 280,000 compounds, 0.39% hits; note: nearly all actives have a fitted effect of over 55% in size
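Recombinant K18 P301L […], labeled with Alexa 594 at 0.24 uM over 15 uM unlabeled; heparin inducer 20 uM final; 37 C, 6 hr; FP endpoint.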
* marks the source's active call; other numbers are inactive results; ? = inconclusive; nt = not tested or not shown; [ ] = another dose, or the depositor's remark. Shown are actives, neighbours in structure and some others; about 3.2% of the full set was active somewhere. Unless noted, calls come from the whole dose curve; as a rule, active = well fitted curve in the direction sought with a large enough effect; inconclusive = small, poorly fitted or top-dose-only effect, or another doubt; inactive = no such curve, though single readings can be large; an effect the other way counts as inactive or inconclusive. Unless noted, % is set by controls: 0 for no effect and ±100 for the full control effect; potency is the fitted concentration of half-maximal effect.

SMILES	TR SRC2 fluor cs	Tau fluor counter	TRb-SRC2 inh	Tau ThT inhib	RGS12 GoLoco inh	Tau FP inhib
CNc1cccc2c1C(=O)c1ccccc1C2=O	12%	?	-1%	8.9µM*	64%	-3%
CC1=NN(c2ccc([N+](=O)[O-])cc2)C(=O)/C1=C\N(C)C	-4%	-24%	4%	13µM*	2%	1%
Cc1ccc2nc(C)c(C(=O)N/N=C/c3ccccc3[N+](=O)[O-])cc2c1	-1%	-7%	-7%	-9%	3%	-3%
COc1ccc(NC(=O)c2ccc(-c3ccc([N+](=O)[O-])cc3)o2)cc1	32µM*[quencher]	?	?	1.3µM*	-7%	12%
CCCc1ccc(Oc2c(-c3ccc(O)c(C)c3O)n[nH]c2C)cc1	1%	13µM*[quencher]	5%	28µM*	-2%	?
CCc1ccc(OCC(=O)NC(NC(=S)Nc2ccccc2C)C(Cl)(Cl)Cl)cc1 (configuration not stated)	1%	5%	14%	6%	-2%	5%
CCOC(=O)c1ccc(Nc2ncnc3nc[nH]c23)cc1	0%	-8%	-7%	-5%	3%	-2%
COc1ccc(NC(=O)c2cc(S(=O)(=O)NCC3COc4ccccc4O3)ccc2F)cc1 (configuration not stated)	5%	?	-4%	-8%	3%	2%
COc1c(C2=CC(=O)N(C)C2=O)c2c(n1C)C(=O)c1ccccc1C2=O	-1%	18µM*[quencher]	12%	14µM*	-14%	-12%
CC[C@@H](C)[C@H](NS(=O)(=O)c1cccc2ccccc12)C(=O)N[C@H](C=O)Cc1c[nH]c2ccccc12	1%	?	-3%	?	4%	3%
Oc1ccc(Nc2nc3ccccc3nc2Nc2ccc(O)cc2)cc1	-11%	7.1µM*[quencher]	-5%	16µM*	2.5µM*	?
CN1CCc2c(sc3c2C(=O)NC(c2ccccc2)N3)C1 (configuration not stated)	16%	1%	-14%	?	25%	?
COc1ccc(Cl)cc1Nc1nc(-c2sc(NC(=O)C(C)(C)C)nc2C)cs1	-2%	?	-11%	?	24%	?
O=C(/C=C/c1ccncc1)c1cc(Cl)ccc1O	-1%	?	-7%	28µM*	8%	2%
CCN(CC)S(=O)(=O)c1ccc(NC(=O)CCc2c(C)nc3cc(-c4ccc(Cl)cc4)nn3c2C)cc1	-2%	-25%	-3%	10%	nt	?
O=C1O/C(=C/Br)CCC1c1cccc2ccccc12 (configuration not stated)	-2%	?	-1%	18µM*	-9%	?
O=C(O)c1ccc(-c2nc(-c3ccc(Cl)c(Cl)c3)cs2)cc1	-4%	-11%	2%	-8%	8%	-6%
CCCC1=[N+](CC(=O)c2ccccc2)CCn2c(C)ccc21	6%	-4%	-2%	-11%	13%	-1%
O=C(O)c1cc(Cl)cc(Cl)c1	-3%	nt	9%	nt	-24%	nt
CC(C)CC(=O)N=Nc1c(O)[nH]c2ccccc12	-1%	-6%	0%	-5%	3%	-7%
CCOC(=O)c1c(NC(=O)c2ccccc2Br)sc2c1CCc1ccccc1-2	0%	-28%	-14%	28µM*	-15%	?
Cc1ccc(N=Cc2cc(Cc3ccccc3Cl)cc([N+](=O)[O-])c2O)c(O)c1	?	?	-7%	7.9µM*	227%	?
[O-]/[N+](=C/c1ccc(F)cc1)c1ccc(Cl)cc1	-1%	-24%	-1%	32µM*	9%	?
C[C@@H]1CCC[C@]2(C)CCCC[C@@]12O	3%	nt	0%	nt	nt	nt
Cc1ccc(C(=O)CSc2nc(-c3ccccc3)nc3c2CCCC3)cc1C	-2%	-14%	-3%	-3%	nt	?
SMILES	TR SRC2 fluor cs	Tau fluor counter	TRb-SRC2 inh	Tau ThT inhib	RGS12 GoLoco inh	Tau FP inhib
C=CCSC1=N/C(=C\C=C\c2ccco2)C(=O)S1	?	?	-4%	13µM*	23%	?
CC1CC=C2C(C#N)=C(N)C(C#N)(C#N)C(c3cccs3)C2C1 (configuration not stated)	1%	-15%	-3%	?	21%	?
Cc1ccc(OC(C)C(=O)N=Nc2c(O)[nH]c3ccc([N+](=O)[O-])cc23)cc1 (configuration not stated)	-4%	16µM*[quencher]	-1%	?	2%	6%
Cc1cc(N=Nc2ccccc2C(=O)O)c(C)c(C)c1O	?	?	19%	0.89µM*	124%	1%
O=C(O)[C@H]1CCc2ccc3ccccc3c2[C@H]1c1cccc2ccccc12	nt	nt	nt	nt	8%[14.2 µM]	nt
CC(=O)N(Cc1ccc(F)cc1)C1=C(NCc2ccccc2)C(=O)c2ccccc2C1=O	-4%	?	-9%	28µM*	23%	-5%
CSC1=C(C#N)C(c2ccccc2Cl)C2=C(N1)c1ccccc1C2=O (configuration not stated)	1%	?	5%	28µM*	1%	?
Cc1cccc(C2=NN(c3ccc(Br)cc3)[C@@H](C(=O)N3CCOC3=O)[C@@H]2c2ccc(F)cc2)c1	-2%	?	1%	-18%	3%	-2%
O=[N+]([O-])c1cccc(Cl)c1N1CCOCC1	-1%	7%	-1%	-2%	1%	-3%
CCc1ccc(NC(=O)Nc2ccccc2OCc2cc(=O)n3ccccc3n2)cc1	-1%	-16%	-5%	-12%	nt	-14%
CCCCCCCCCCCCCCOc1ccc(C(=O)O)o1	3%	nt	-5%	nt	nt	nt
CC1CCC2C(=O)OC(Cc3ccccc3)CN2C1c1ccc(Br)cc1 (configuration not stated)	-1%[11.2 µM]	-26%[11.6 µM]	0%[11.2 µM]	?	nt	-2%[11.6 µM]
COC(=O)c1c(-c2cccs2)csc1NC(=O)c1ccc(Cl)cc1	7%	-28%	-1%	13µM*	nt	?

Compound activity from PubChem BioAssay.
